ClpP mod: qHTS Assay for Activators of ClpP. ATP-dependent Clp protease proteolytic subunit (Bacillus subtilis (strain 168)), P80244. purified B. subtilis ClpP, FRET peptide cleavage, 20 min. Potency, µM (titrated, usually from 57.5 µM), for inactives: at the highest dose activity change, negative = active. actives 1.9% (n = 340,000); active = well fitted falling curve with a large enough effect; inconclusive = small, poorly fitted or top-dose-only effect; inactive = no such curve, though single readings can be large or run the other way; note: potency is the fitted concentration of half-maximal effect; the source files actives as falling curves though it sought activators and does not explain the sign; nearly all actives have a fitted effect of over 65% in size
Target sequence (P80244 whole entry, looked up): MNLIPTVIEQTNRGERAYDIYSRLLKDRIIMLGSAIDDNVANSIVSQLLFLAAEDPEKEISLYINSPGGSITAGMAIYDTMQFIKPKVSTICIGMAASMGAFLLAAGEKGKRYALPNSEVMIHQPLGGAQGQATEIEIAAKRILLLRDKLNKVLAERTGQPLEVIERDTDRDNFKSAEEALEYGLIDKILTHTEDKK
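ClpP 10 microg/mL final, pH 8 Tris/KCl buffer with BSA, glycerol, Tween-20; compound pinned in; FRET-FV substrate; RT 20 min; Ex320/Em430; ΔFRET vs ADEP 5.8 microM, DMSO, no enzyme.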
DT40 TDP1 no CPT: qHTS for Inhibitors of human tyrosyl-DNA phosphodiesterase 1 (TDP1): qHTS in cells in absence of CPT; actives 15% (n = 420,000); DT40 Tdp1-/- hTDP1 cells, no CPT, ATP luminescence, 48 h; AID 686978, 2013; Potency, µM (highest dose often 46.2 µM), for the others: at the highest dose activity change, negative = growth inhibition, actives largely listed as inhibitors; note: potency is the fitted concentration of half-maximal effect; % is set by controls: 0 for no effect and ±100 for the full control effect; nearly all actives have a fitted effect of over 55% in size
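Seeded 400 DT40-hTDP1 cells/well (vehicle DMSO, no 20 nM CPT); pinned compounds; ≥48 hr at 37 °C; CellTiter-Glo luminescence as viability measure.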
D3 antag: blocks the human D3 dopamine receptor; max response, negative = inhibition, %; AID 652054; P35462; actives 2.5% (n = 360,000); D3R cells, DiscoveRx beta-arrestin luminescence, antagonist mode; stronger effect = lower value; in the data active = max response below about -50%; inconclusive = no clear call, values can overlap the other calls; note: % is set by controls: 0 for no effect and ±100 for the full control effect
Target sequence (P35462 whole entry, looked up): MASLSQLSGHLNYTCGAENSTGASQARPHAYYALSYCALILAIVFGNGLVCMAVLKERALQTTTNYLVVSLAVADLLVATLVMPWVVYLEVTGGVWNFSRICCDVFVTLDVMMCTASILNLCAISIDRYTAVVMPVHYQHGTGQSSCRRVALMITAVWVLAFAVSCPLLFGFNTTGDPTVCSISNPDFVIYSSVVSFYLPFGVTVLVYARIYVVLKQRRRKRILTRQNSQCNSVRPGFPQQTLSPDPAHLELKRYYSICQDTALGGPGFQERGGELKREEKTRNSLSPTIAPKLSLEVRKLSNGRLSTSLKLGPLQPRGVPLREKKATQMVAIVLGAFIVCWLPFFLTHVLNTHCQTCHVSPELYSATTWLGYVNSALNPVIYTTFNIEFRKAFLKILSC
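Cells expressing the human receptor were seeded at 1500 cells/well, incubated overnight at 37 degrees C in 5% CO2, then exposed to library compounds with dopamine controls for 90 minutes at 37 degrees C before luminescent detection.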
IL-1B inflam inh: blocks inflammasome-driven IL-1 beta release | activity change, % at 57.5 µM | actives 4.7% (n = 360,000) | THP-1 LPS/ATP IL-1B secretion, AlphaLISA, 16 h; stronger effect = lower value; in the data active = activity change below about -50%; inconclusive = mostly about -30% to -49%; note: % is set by controls: 0 for no effect and ±100 for the full control effect
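Secreted IL-1B measured by AlphaLISA bead assay after 16 h compound exposure of THP-1 cells; compounds (final up to 57.5 uM) added 1 h before LPS (250 ng/mL) and ATP (1.25 mM) stimulation; lower signal means less secretion.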
TDP1 cell CPT: growth inhibition of DT40 Tdp1-/-;hTDP1 cells with camptothecin (screen for TDP1 inhibitors). chicken DT40 Tdp1-/-;hTDP1 cells + 20 nM CPT, ATP luminescence, 48 h. Potency, µM (highest dose often 46.2 µM), for the others: top-dose activity change, negative = growth inhibition, most hits filed as inhibitors. actives 12% (n = 420,000); note: potency is the fitted concentration of half-maximal effect; % is set by controls: 0 for no effect and ±100 for the full control effect; nearly all actives have a fitted effect of over 55% in size
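Cell growth measured by CellTiter-Glo luminescence after a minimum 48 h, 37 C compound exposure with 20 nM CPT in Tdp1-knockout DT40 cells stably expressing hTDP1, seeded 400/well; qHTS titration format.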
D3 ag: agonists of human D3 dopamine receptor; D3R DiscoveRx beta-arrestin cells, luminescence, 90 min; max activation, %; AID 652048; P35462; actives 0.58% (n = 410,000); in the data active = max activation above about 30%; note: 0% is about no effect
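Cells at 1500/well, incubated overnight, then treated with pinned compounds (dopamine as control) for 90 min at 37 degrees C. DiscoveRx reagent added for 30 - 60 minutes at room temperature; luminescence read.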
Starred values were filed as active, the others as inactive; i = inactive; u = inconclusive; x = no result given; + = active, no number. Hits are enriched below; roughly 21% of the tested compounds scored in any of these assays. Unless noted, calls come from the whole dose curve; as a rule, active = well fitted inhibition curve with a large enough effect; inconclusive = small, poorly fitted or top-dose-only effect; inactive = flat fitted curve, though single readings scatter.

SMILES	ClpP mod	DT40 TDP1 no CPT	D3 antag	IL-1B inflam inh	TDP1 cell CPT	D3 ag
O=C(Nc1cccc(-c2ccc(N3CCOCC3)nn2)c1)c1ccccc1	x	u	12	-21	u	7
OC1(c2ccc3c(c2)OCO3)CCN(Cc2ccc(F)cc2)CC1	-1%	19%	-99*	-23	3%	-14
S=C(Nc1ccc(Oc2ccccc2)cc1)NC1CCCCC1	-1%	u	-7	-15	26µM*	2
CC(C)c1ccc(-c2cc(C(=O)N3CCOCC3)c3cc(Br)ccc3n2)cc1	u	u	6	-73*	u	-6
CCCCO	x	-1%	x	x	-18%	68*
Nc1cccc(C2=Nc3cccc4cccc(c34)N2)c1	-1%	u	4	-9	u	2
CCS(=O)(=O)c1ncc(Cl)c(C(=O)Nc2ccccc2OC)n1	x	1µM*	-64*	-94*	1µM*	-10
COC(=O)[C@]1(C)N[C@H](c2ccc(-c3ccc(F)cc3)cc2)[C@@H]2C(=O)N(C)C(=O)[C@@H]21	-2%	u	-9	-16	u	6
CCc1nn(C(CC)C(=O)NCCCN2CC(C)CC(C)C2)c(=O)c2cc3oc(C)cc3n12 (stereo unspecified)	-10%	u	-57*	-10	16µM*	-22
O=C(Nc1ccccc1)c1nc[nH]c1C(=O)NCCCCCCNC(=O)c1[nH]cnc1C(=O)Nc1ccccc1	-14%	8.2µM*	13	-7	7.3µM*	3
N#C/C(=C/c1ccc(N2CCCCCC2)o1)c1cccc(F)c1	-2%	21µM*	-61*	-27	u	-22
Cc1ccc(C)c(N2CCN(C(C(=O)NC3CCCC3)c3ccco3)CC2)c1 (stereo unspecified)	0%	12µM*	6	-55*	u	-6
CCOC(=O)c1cccc(Nc2nc(-c3cccnc3)nc3ccccc23)c1	-9%	10µM*	23	-108*	23µM*	7
COC(=O)C1C2OC(C(Br)C2Br)C1C(=O)OC (stereo unspecified)	1%	5%	-1	27	11%	8
O=S(=O)(NC(=NCc1ccccc1)c1ccccc1)c1ccccc1	x	-9%	11	-8	-13%	8
Cc1ccc(Cl)cc1N1CCN(C(=O)c2cc3c(=O)n(C)c4ccccc4c3s2)CC1	-2%	2%	x	x	8%	6
CN1C2=CC=CC=CC2=[N+](C)C12C([N+](=O)[O-])=CC(=[N+]([O-])[O-])C=C2[N+](=O)[O-] (stereo unspecified)	x	2.1µM*	-29	x	u	-7
CCCN1CCN(c2ncnc3sc(C(=O)Nc4c(C)cc(C)cc4C)c(C)c23)CC1	-1%	10µM*	x	x	16µM*	-10
CNC(=S)NNC(=O)Cc1ccc(O)cc1	u	-6%	-21	12	-3%	7
Cn1c(=O)c(-c2ccc(Cl)cc2)nc2cnc(Oc3ccccc3)nc21	x	-15%	x	x	3%	x
Cc1nc(NC(=O)c2c(-c3ccccc3)c(-c3ccccc3)nn(C)c2=O)sc1C	0%	0.58µM*	x	x	0.46µM*	16
S=C(NCC1CCCO1)N1CCN(c2nc(-c3ccc(Cl)cc3)cs2)CC1 (stereo unspecified)	x	15µM*	-18	-68*	16µM*	1
COc1cc(Cl)c(C)cc1NC(=O)COC(=O)CCc1nc2ccccc2c(=O)[nH]1	x	-12%	-3	69	-23%	1
Cc1cccc(N2CCN(C(=O)C3CCN(S(=O)(=O)N4CCOCC4)CC3)CC2C)c1 (stereo unspecified)	1%	21µM*	16	22	18µM*	3
c1ccc(-n2nnnc2SCc2cn3cccnc3n2)cc1	25µM*	5%	-19	-10	0%	-1
SMILES	ClpP mod	DT40 TDP1 no CPT	D3 antag	IL-1B inflam inh	TDP1 cell CPT	D3 ag
O=C(CCl)Nc1ccc(N2CCCCCC2)cc1	x	8.2µM*	u	-98*	5.2µM*	-9
COc1ccc(NC2=Nc3cccc4cccc2c34)cc1	1%	26µM*	-25	-8	u	-15
CC(=O)c1c(N2CCN(C)CC2)nc(=S)n(-c2cc(C)ccc2C)c1C	x	-18%	1	0	6%	1
CCN1CCC(N(Cc2ccc(F)cc2)C(=O)Nc2ccc(C)c(F)c2)CC1	1%	u	x	x	u	-15
CCc1cc2c(=O)n(Cc3ccco3)c(SCC(=O)NCC3CCCO3)nc2s1 (stereo unspecified)	3%	16µM*	4	-6	15µM*	-32
COc1ccc(NS(=O)(=O)c2ccc(N3CCOCC3)c(NC(=O)C(C)C)c2)cc1	u	18µM*	-7	5	16µM*	-3
COc1ccccc1N1CCN(c2cnccn2)CC1	x	-9%	-24	-10	-1%	1
CC(=O)N1c2ccccc2-c2nc3ccccc3n2C1C (stereo unspecified)	-26%	-6%	2	0	1%	1
COc1cc(/C=N/NC(=O)c2cccc([N+](=O)[O-])c2)ccc1OCc1ccccc1	2%	u	9	-3	u	-5
COc1ccc(C(=O)Cn2c(Cl)nc3c2c(=O)n(C)c(=O)n3C)cc1	x	21µM*	0	38	u	-8
CCc1nc2nc(C)c(NS(=O)(=O)c3ccc(C)cc3)c(=O)n2[nH]1	-2%	-2%	x	x	1%	1
COc1ccc(C(=O)CC(SCC(NC(C)=O)C(=O)O)c2ccc(Cl)cc2)cc1OC (stereo unspecified)	-6%	u	0	-88*	15µM*	-2
COC(=O)C(Cc1c[nH]c2ccccc12)NC(=O)C1CC1 (stereo unspecified)	x	-1%	1	9	4%	-4
Cc1cc(-c2nnc(SCC(=O)Nc3cccc(Cl)c3)n2N)n[nH]1	1%	-21%	6	39	-11%	-6
NC(=S)NN=Cc1c[nH]c2nccnc12	1%	13µM*	+	51	16µM*	-31
COc1ccc(N2CCN(C(=O)C3CCCN(c4ncnc5c4nc4n5CCCCC4)C3)CC2)cc1 (stereo unspecified)	-6%	16µM*	8	-2	21µM*	3
COc1ccccc1N1CCN(c2ccnc3cc(Cl)ccc23)CC1	x	4.6µM*	23	40	2.6µM*	-4
Cc1ccc2nc(SCC(=O)Nc3cccc([N+](=O)[O-])c3)[nH]c2c1	0%	-23%	-52*	u	-28%	-18
